Laboratory results: PubChem BioAssay (NCI)
Several values for one entry are separate records, joined by “and”; a condition that tells them apart may be missing. Identical values can stand only once. About 83,000 compounds went through this panel and 20% of them were active in at least one assay; those are over-represented in the sample as a whole.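 Note: values are percent growth. 100 is the growth of untreated cells, values between 100 and 0 indicate rising inhibition; between -100 and 0 indicates cell death.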 Values without a mark were called inactive. Activity calls are given as the source filed them. Rule for the calls: active = growth percent below 10; inactive = the rest.

tested on: MDA-MB-468 breast; assay: NCI-60 one-dose screen, 48 h (100 = growth as untreated, 0 = no growth, -100 = all killed); conditions: 10 µM unless noted

**Q.** With Cc1nn(-c2ccc(-c3ccc(OC(F)(F)F)cc3)cc2)c2nc(Cc3ccccc3)nc(N)c12 as the molecule, how does the growth read?
**A.** 46%

**Q.** For COc1cccc2c1O/C(=C\c1c([N+](=O)[O-])ncn1C)C2=O, which growth is on record?
**A.** 101%

**Q.** How did the growth turn out when N#Cc1ccc(C2C3=C(CCCC3=O)OC3=C2C(=O)c2ccccc2C3=O)cc1 (stereo unspecified) was run?
**A.** -16.1% (active)

**Q.** Which growth does the source give for CC(=O)Nc1ccc(S(N)(=O)=O)cc1 here?
**A.** 100% and 97.2%

**Q.** How did the growth turn out when Cc1ccc(C=C2C(Cl)=C(Cl)C(Cl)=C2Cl)cc1 was run?
**A.** -59.4% (active)

**Q.** Nc1cc(N)c(S(=O)(=O)O)cc1N=Nc1cc([N+](=O)[O-])ccc1O was tested. Which growth did it give?
**A.** 102%

**Q.** For COc1cc(CNC(=O)CCSc2nc3ccccc3c(=O)n2Cc2cc(OC)c(OC)c(OC)c2)cc(OC)c1OC, which growth is on record?
**A.** 1.82% (active)

**Q.** C=CCn1c(SCC(=O)Nc2cccc(C(=O)/C=C/c3cc(OC)c(OC)c(OC)c3)c2)nc2ccccc2c1=O was tested. Which growth did it give?
**A.** 35.3%

**Q.** With COc1cc(/C=C\c2cc(/C=C\c3ccc(O)c(OC)c3)n(C(=O)COc3ccccc3)n2)ccc1O as the molecule, how does the growth read?
**A.** -1.76% (active)

**Q.** How did the growth turn out when N#CC1=C(N)Oc2cc(N)ccc2C1c1ccc(F)cc1 (stereo unspecified) was run?
**A.** 45.1%

**Q.** How did the growth turn out when O=C(Nc1cccc(C(F)(F)F)c1)c1cc(-c2ccc(F)cc2F)ccc1O was run?
**A.** -5% (active)

**Q.** For O=[N+]([O-])c1ccc(Oc2cccc(C(F)(F)F)c2)c([N+](=O)[O-])c1, which growth is on record?
**A.** -8.95% (active)

**Q.** O=C(Nc1ccc(-c2nc(-c3cccc(O)c3)c(-c3ccnc(Br)c3)[nH]2)cc1)c1ccccc1 was tested. Which growth did it give?
**A.** 7.45% (active)

**Q.** How did the growth turn out when COc1cccc(/C=C/C(=O)c2c(C)nc3ccccc3c2/C=C/c2ccc(C)cc2)c1OC was run?
**A.** 58.3%

**Q.** Which growth does the source give for CCN(CC)C(=O)C1=C(C)NC(=O)NC1c1ccc2c(c1)OCO2 (stereo unspecified) here?
**A.** 112%

**Q.** For CC1(C)CC(=O)C2=C(C1)OC(C(=O)c1ccccc1)C2c1cccc(Oc2ccccc2)c1 (stereo unspecified), which growth is on record?
**A.** 33%

**Q.** With COc1cc(N)c2ncccc2c1Cl as the molecule, how does the growth read?
**A.** 103%

**Q.** Which growth does the source give for COc1ccc(Cn2cc3c(c2-c2cc(OC)c(OC)c(OC)c2)CCc2cnoc2-3)cc1[N+](=O)[O-] here?
**A.** -1.72% (active)

**Q.** How did the growth turn out when CN(C)/C(N)=N/N=C(\c1ccccc1)c1ccccn1 was run?
**A.** 95.8%

**Q.** How did the growth turn out when N/C(=N\N=C\c1cc2ccccc2[nH]1)N/N=C/c1cc2ccccc2[nH]1 was run?
**A.** 107%

**Q.** With Cn1c2c(cc(S(=O)(=O)c3ccccc3)c1=O)CCc1c-2cnn1-c1ccc(Cl)cc1 as the molecule, how does the growth read?
**A.** -43% (active)

**Q.** Which growth does the source give for NNC(=O)c1sc2nc(-c3cnccn3)cc(-c3cccs3)c2c1N here?
**A.** 97.2%

**Q.** For Cc1nc(NC(=O)N2CCC[C@H]2C(N)=O)sc1-c1ccnc(C(C)(C)C(F)(F)F)c1, which growth is on record?
**A.** 6.59% (active)

**Q.** For C=CCn1c(-c2ccc(-c3nc4ccc(C)cc4[nH]3)cc2)n[nH]c1=S, which growth is on record?
**A.** 95.6%

**Q.** How did the growth turn out when COc1ccc(N(C)c2nc(N)nc3sc4c(c23)CCCC4)cc1 was run?
**A.** 19.4%

**Q.** How did the growth turn out when CC/C(=C(/CC)c1ccc(O)cc1)c1ccc(O)cc1 was run?
**A.** 35.2%
